KCNH2 3.1 inh – qHTS for Inhibitors of KCHN2 3.1: Mutant qHTS; 0.95% of 340,000 active; U2OS KCNH2 3.1, thallium flux FluxOr; hits give low values; activity change, % (tested at about 1.8 µM);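 active means maximum activity change below -70%; inconclusive means maximum activity change from -70% to -50%; inactive means maximum activity change above -50%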;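 further: thallium influx rate constant from kinetic fluorescence after stimulation buffer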
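FluxOr-based Tl+ influx in U2OS cells transduced with KCNH2 3.1 virus; rate constants normalized to DMSO controls.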
JMJD2E inh – qHTS Assay for Inhibitors of Human Jumonji Domain Containing 2E (JMJD2E). Lysine-specific demethylase 4E (Homo sapiens), B2RXH2. JMJD2E catalytic domain, FDH-coupled NADH fluorescence (FDH is formaldehyde dehydrogenase). Potency, µM (doses to about 57.1 µM), hits mostly inhibitors. 1.6% of 230,000 active. AID 2147, 2009; active means well fitted inhibition curve with a large enough effect, not every such curve was filed as active; inconclusive means small, poorly fitted or top-dose-only effect, or another doubt; inactive means no such curve, though single readings can be large or run the other way; further: nearly all actives have a fitted effect of over 50% in size
CtBP-E1A blk – qHTS Assay for Inhibitors of the CtBP/E1A Interaction; AlphaScreen GST-E1A/His-CtBP binding, 1536-well; hits give low values; 0.49% of 340,000 active; activity change, % (concentration not given with the values)
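Homogeneous bead-based format: GST-tagged E1A captured on glutathione donor beads, His-tagged CtBP on nickel acceptor beads; compounds precede bead addition by 2 h at 37 °C.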
KCNH2 WT inh – qHTS for Inhibitors of KCHN2 3.1: Wildtype qHTS | activity change, % at 1.84 µM | Voltage-gated inwardly rectifying potassium channel KCNH2 (Homo sapiens), Q12809 | U2OS, BacMam KCNH2, thallium flux FluxOr; hits give low values | 0.37% of 340,000 active;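 active means maximum activity change below -70%; inconclusive means maximum activity change between -70% and -50%; inactive means maximum activity change above -50%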
Target sequence (Q12809 whole entry, looked up): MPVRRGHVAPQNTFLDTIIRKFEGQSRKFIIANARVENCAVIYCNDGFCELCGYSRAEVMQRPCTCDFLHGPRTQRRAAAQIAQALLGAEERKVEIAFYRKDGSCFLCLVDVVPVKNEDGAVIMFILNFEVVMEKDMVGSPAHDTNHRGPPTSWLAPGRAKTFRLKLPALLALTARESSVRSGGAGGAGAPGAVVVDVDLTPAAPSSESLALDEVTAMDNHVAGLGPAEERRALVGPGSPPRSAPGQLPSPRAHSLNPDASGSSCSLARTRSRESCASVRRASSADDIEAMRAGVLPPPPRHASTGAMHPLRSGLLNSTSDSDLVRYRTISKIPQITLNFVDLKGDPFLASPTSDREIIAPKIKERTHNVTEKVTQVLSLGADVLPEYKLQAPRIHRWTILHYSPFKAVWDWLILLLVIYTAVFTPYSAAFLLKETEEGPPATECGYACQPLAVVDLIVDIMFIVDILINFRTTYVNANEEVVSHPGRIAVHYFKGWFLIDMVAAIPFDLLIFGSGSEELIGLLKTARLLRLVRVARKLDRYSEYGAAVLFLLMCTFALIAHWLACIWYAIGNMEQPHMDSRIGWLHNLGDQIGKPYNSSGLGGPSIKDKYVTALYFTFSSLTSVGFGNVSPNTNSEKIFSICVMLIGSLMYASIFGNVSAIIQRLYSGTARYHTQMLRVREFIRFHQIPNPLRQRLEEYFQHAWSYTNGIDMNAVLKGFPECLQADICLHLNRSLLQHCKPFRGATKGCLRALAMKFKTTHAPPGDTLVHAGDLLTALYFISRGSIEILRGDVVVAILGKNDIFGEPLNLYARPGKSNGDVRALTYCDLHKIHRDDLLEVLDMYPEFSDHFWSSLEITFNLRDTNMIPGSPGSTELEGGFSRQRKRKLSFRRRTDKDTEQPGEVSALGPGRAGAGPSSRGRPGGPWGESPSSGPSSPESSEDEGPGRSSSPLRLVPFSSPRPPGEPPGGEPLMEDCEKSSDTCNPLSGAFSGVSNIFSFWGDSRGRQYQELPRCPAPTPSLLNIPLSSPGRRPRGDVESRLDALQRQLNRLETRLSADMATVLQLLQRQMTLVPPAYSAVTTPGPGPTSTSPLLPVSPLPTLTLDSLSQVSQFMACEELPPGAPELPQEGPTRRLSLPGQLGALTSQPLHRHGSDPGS
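U2OS cells were transduced with wild-type KCNH2 virus (2.03 x 10^8 / mL) for 4 h at room temperature, then cultured overnight at 37 C. Thallium flux was read with FluxOr dye. Rate constants were normalized to DMSO controls.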
Six1-Eya2 inh – qHTS Assay for Inhibitors of the Six1/Eya2 Interaction. activity change, % (no concentration beside the values). 0.56% of 360,000 active. AlphaScreen GST-Six1/His-Eya2 binding, biochemical; hits give low values. Homeobox protein SIX1 (Homo sapiens) + Protein phosphatase EYA2 (Homo sapiens), …
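Homogeneous AlphaScreen proximity assay pairing GST-Six1 with His-tagged Eya2 (added as 5X mix: 250 nM and 500 nM) in 50 mM Tris pH 8.0, 300 mM NaCl, 1 mM TCEP. Glutathione donor and nickel acceptor beads; 1 h, 37 °C, dark.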
Each line names hits and unclear results; the compound was inactive in the other large screens. Most compounds without a hit are left out; they make up all but 2% or so of the library. Unless noted, no stated cut-off is given here; in the data, active means activity change below about -65%; inconclusive means mostly about -30% to -63%; inactive means weaker than that.

COc1cc(/C=N/n2c(-c3n[nH]c4c3CCC4)n[nH]c2=S)cc(OC)c1O	none
CCOC(=O)C1(Cc2cccc(OC)c2)CCCN(Cc2cc(OC)c(O)c(OC)c2)C1 (stereo unspecified)	KCNH2 3.1 inh -193.4, KCNH2 WT inh -134.1 (no result: JMJD2E inh)
O=C(NNC(=S)NC(=O)c1ccccc1)c1ccc([N+](=O)[O-])cc1	none (no result: JMJD2E inh, CtBP-E1A blk)
CCOc1ccc(CN2CCN(Cc3[nH]c4ccc(OC)cc4c3C)CC2CCO)cc1 (stereo unspecified)	KCNH2 3.1 inh -107, KCNH2 WT inh -73
COc1cc(C(Nc2ccc3c(c2)OCO3)C(=O)NC2CCCCC2)cc(OC)c1OC (stereo unspecified)	JMJD2E inh 28µM
COc1ccc(C)cc1NC(=O)c1ccc(CN2CCN(c3ccccc3)CC2)cc1	KCNH2 3.1 inh -104
Cc1c(Br)cnn1C(C)C(=O)N1CCN(c2ccc(F)cc2)CC1 (stereo unspecified)	none (no result: JMJD2E inh)
CCN(CC)C(=O)CN1CCC(c2nc3cc(C)c(C)cc3[nH]2)CC1	none (no result: JMJD2E inh)
COc1ccc2sc3ccccc3c(=O)c2c1OC	none
Cc1cc(/C=C2\NC(=O)NC2=O)c(C)n1-c1ccc(N2CCOCC2)cc1	JMJD2E inh 15.8µM
CC[n+]1c(C)sc2c3ccsc3ccc21	none (no result: KCNH2 3.1 inh)
Cc1ccc(S(=O)(=O)N2CCN(CC(=O)N/N=C/C=C/c3ccccc3)CC2)cc1	KCNH2 3.1 inh -75
CCCOCCOC(=O)C1=C(C)NC(=O)NC1c1cc(Cl)c(O)c(OC)c1 (stereo unspecified)	KCNH2 3.1 inh -72.3
CCOc1ccc(NCC(=O)N/N=C/C=C/c2ccccc2)cc1	KCNH2 3.1 inh inconclusive (no result: CtBP-E1A blk)
CCOC(=O)/C(=C/c1ccc(OC(F)F)cc1)C1=Nn2c(nnc2-c2ccc(Cl)cc2)SC1	KCNH2 3.1 inh -83, KCNH2 WT inh inconclusive (no result: JMJD2E inh)
Cc1cccc(NC(=O)Nc2c(C)n(C)n(-c3ccccc3)c2=O)c1	KCNH2 WT inh -102 (no result: JMJD2E inh)
CCC1=Nc2ccccc2-c2nnc(SC)nc2O1	none
O=C(N/N=C/c1cc(Br)cc(Br)c1O)c1cccc(S(=O)(=O)N2CCOCC2)c1	CtBP-E1A blk -94, Six1-Eya2 inh -70
CC(C)C[C@H](NC(=O)c1nc[nH]c1C(=O)NCC(=O)OCc1ccccc1)C(=O)OCc1ccccc1	KCNH2 WT inh -120.5 (no result: JMJD2E inh)
COc1ccc(N(C(=O)CSCC(=O)Nc2cc(C)on2)C(C(=O)NC2CCCCC2)c2ccc(O)c(O)c2)cc1 (stereo unspecified)	JMJD2E inh 11µM
CC(=O)Nc1cccc(C(=O)OCC(=O)NC2CCCCCCC2)c1	none (no result: JMJD2E inh)
CC(C)c1cc(CN2CCN(C3CCCC3)C(CCO)C2)[nH]n1 (stereo unspecified)	none
CCOc1ccc(/C=C(\C#N)C(=O)NCC2CCCO2)cc1OCC (stereo unspecified)	CtBP-E1A blk -65.6
Cc1ccc(C(CNC(=O)Nc2ccc(Cl)cc2)N2CCN(C)CC2)cc1 (stereo unspecified)	KCNH2 3.1 inh inconclusive (no result: JMJD2E inh)
COc1ccc(N2CCN(Cc3nc(N)nc(Nc4ccccc4OC)n3)CC2)cc1	none
Cc1ccccc1N1CCN(Cc2c[nH]c3ccccc23)CC1	KCNH2 3.1 inh -85
COc1ccc(/C=C/c2c([N+](=O)[O-])c(=O)n(C)c(=O)n2C)cc1OC	KCNH2 3.1 inh -75
O=C(/C=C/c1ccccc1)NC(=S)Nc1ncccn1	none (no result: CtBP-E1A blk)
CCN(C[C@H]1N[C@@](CC)(C(=O)OC)[C@H]2C(=O)N(Cc3ccccc3)C(=O)[C@@H]12)C(=O)Nc1ccc(C(F)(F)F)cc1	KCNH2 3.1 inh -75 (no result: JMJD2E inh)
Cc1c(/C=N/NC(=O)COc2ccccc2[N+](=O)[O-])c2ccccc2n1C	none (no result: CtBP-E1A blk)
Cc1cc(/C=N/NC(=O)c2ccoc2C)cc(C)c1O	none (no result: JMJD2E inh)
O=C1CN(Cc2nc3cc(Cl)ccc3c(=O)[nH]2)CCN1	none
CCOc1ccc2c(c1)c(N=NC(=N)N)c(O)n2C	CtBP-E1A blk inconclusive, Six1-Eya2 inh -79.8
CCCCCCNCC(=O)N1CCC(Cc2ccccc2)CC1	KCNH2 3.1 inh -100.6 (no result: JMJD2E inh)
CCCOc1ccc(/C(CC)=N/NC(=O)C2(C)CC2(Br)Br)cc1 (stereo unspecified)	KCNH2 3.1 inh -77, JMJD2E inh inconclusive
Cc1snc(SCC(=O)c2ccc([N+](=O)[O-])cc2)c1C#N	JMJD2E inh 4.5µM (no result: CtBP-E1A blk)
Cc1ccc(NCN2C(=O)c3ccccc3C2=O)cc1Cl	none (no result: JMJD2E inh)
COc1ccc(-c2cc(C(=O)Nc3cnn(Cc4ccccc4C)c3)no2)cc1OC	JMJD2E inh inconclusive, KCNH2 WT inh -248
O=C(c1cccs1)N(CC1CCCO1)c1nc(-c2ccccc2)cs1 (stereo unspecified)	none
O=C(Nc1nc(-c2ccccn2)cs1)c1cccc(-n2cnnn2)c1	JMJD2E inh inconclusive, Six1-Eya2 inh -92.1 (no result: CtBP-E1A blk)
Cc1cc(C)cc(-c2nnc(SCC(=O)Nc3cc(C)on3)o2)c1	CtBP-E1A blk -65, Six1-Eya2 inh inconclusive (no result: JMJD2E inh)
CCCCC1C(C#N)=C(C)NC2=C1C(=O)CC(C)(C)C2 (stereo unspecified)	JMJD2E inh inconclusive
O=C(NNC(=S)NC(=O)c1ccccc1[N+](=O)[O-])c1ccccc1O	JMJD2E inh inconclusive, CtBP-E1A blk -94, Six1-Eya2 inh -74
O=C1c2ccccc2C(=O)N1/N=C/c1ccc(O)c(O)c1	JMJD2E inh 16µM
CCc1cccc(C)c1NC(=O)CC(C)(C)CC(=O)O	none
CCC(C)NC(=O)N[C@@H](Cc1ccccc1)C(=O)O (stereo partly specified)	none
COc1ccc(NS(=O)(=O)c2cccc(C(=O)NCC(c3ccccc3)N(C)C)c2)cc1 (stereo unspecified)	none (no result: JMJD2E inh)
Cc1cc(C)c2sc(N(CCCN(C)C)C(=O)COc3ccc(Cl)cc3)nc2c1	none
CCOC(=O)C1CCN(C(=O)N(CC)CC)CC1	none (no result: KCNH2 3.1 inh)
C[N+](C)(C)CC(O)CC(=O)O (stereo unspecified)	KCNH2 WT inh -295.1
O=C(NCC1CCN(C(=O)c2cccc([N+](=O)[O-])c2)CC1)c1cccc([N+](=O)[O-])c1	none (no result: JMJD2E inh)
O=C(CN1CCN(S(=O)(=O)c2ccc(Br)cc2)CC1)N/N=C/c1ccc(Br)s1	KCNH2 3.1 inh -76
CNc1ccc(Br)cc(C(=O)/C=C/c2ccc(OC)cc2)c1=O	JMJD2E inh 25.1µM
CSc1nnc2c(n1)OC(C)=Nc1ccccc1-2	Six1-Eya2 inh -66
Nc1ccc(CNc2ncn[nH]2)cc1	none
